# Compound activity as filed in PubChem BioAssay.
# Rows were chosen to be rich in hits. Some 2.4% of all compounds tested hit in one or more screens of this group.
# D2 ag-1 – HTS Assay for Allosteric Agonists of the Human D2 Dopamine Receptor: Primary Screen for Agonists; HEK293 T-REx D2 cells, calcium flux agonist mode; D(2) dopamine receptor (Homo sapiens), P14416; AID 485358, 2010; 0.53% of 340,000 active; activation, % at 2 µM;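 active means activation over 3 SD above normal in the single-dose calcium agonist read, cut at about 30% in these data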; further: 0% is about no effect
#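 Calcium-flux readout, 1 cycle/sec over 180 s following compound pin transfer, in inducible HEK293 Trex D2 cells (force-coupled); dopamine controls included. Positive calcium responses during this window marked compounds as potential agonists.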
# D2 PAM-1 – HTS Assay for Positive Allosteric Modulators of the Human D2 Dopamine Receptor: Primary Screen for Potentiators | D(2) dopamine receptor (Homo sapiens), P14416 | HEK293 T-REx D2, calcium flux, EC20 dopamine potentiation | potentiation, % at 10 µM | 0.34% of 340,000 active | AID 485347, 2010;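 active means potentiation over 3 SD above the plate norm, cut at about 30% in these data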; further: 0% is about no effect
#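 Tetracycline-induced Hek293 Trex D2 cells, force-coupled to calcium, loaded with no-wash calcium dye. Compound added with 180 s kinetic read for agonism, then EC20 dopamine and a further 180 s read for potentiation.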
# D2 PAM-2 – Beta-Arrestin HTS for Positive Allosteric Modulators of the Human D2 Dopamine Receptor: Potentiators. potentiation, % (test concentration not listed). D(2) dopamine receptor (Homo sapiens), P14416. 0.23% of 360,000 active. DiscoveRx D2 beta-arrestin cells, luminescence, 90 min; 100% = 57 uM dopamine signal; in the data active means potentiation above about 50%; inconclusive means mostly about 30% to 49%
#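 PathHunter D2 cells, attached overnight at 37 deg C, received compound in DMSO plus dopamine at EC20 (50 nM final) for 90 min at 37 deg C. Beta-arrestin recruitment was read as luminescence after 1 h with detection reagent at ambient temperature.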
# D2 ag-2 – Beta-Arrestin HTS for Positive Allosteric Modulators of the Human D2 Dopamine Receptor: Agonists; D(2) dopamine receptor (Homo sapiens), P14416; DiscoveRx PathHunter D2 beta-arrestin, luminescence, 90 min; 100% = 57 uM dopamine signal; activation, % (concentration not given with the values); 0.084% of 360,000 active; AID 624465, 2012; in the data active means activation above about 40%; inconclusive means between about 15% and that limit
#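 Agonist mode: compounds alone added to overnight-plated D2 PathHunter cells for 90 min at 37 C, with 57 uM final dopamine (EC100) defining full response. Beta-arrestin recruitment detected by chemiluminescent reagent, read after 1 h at ambient temperature.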
# D2 antagonist – HTS Assay for Allosteric Antagonists of the Human D2 Dopamine Receptor: Primary Screen for Antagonists; D(2) dopamine receptor (Homo sapiens), P14416; HEK293 TREx D2 cells, calcium flux, dopamine EC80; inhibition, % at 10 µM; 2% of 340,000 active; AID 485344, 2010; in the data active means inhibition above about 30%; inactive means below that, where a call was filed; further: 0% is about no effect
#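 Dopamine at EC80 is the agonist stimulus; test compounds precede it by 180 s. Calcium flux read kinetically in a force-coupled, inducible HEK293 T-REx D2 cell line.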
# D3 ag – qHTS of D3 Dopamine Receptor Agonist: D3 Dopamine Receptor B-arrestin Agonist Confirmatory Assay | DiscoveRx D3 beta-arrestin cells, luminescence, 90 min | shares compounds with D2 ag-1 | 4% of 2,300 active | Potency, µM (titrated, usually from 76.9 µM), without a hit: top-dose activation, usual class: activators;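 further: potency means the concentration at half of the fitted maximal effect; 100% = dopamine control response; nearly all actives have a fitted effect of over 70% in size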
# Target sequence (P35462 whole entry, looked up): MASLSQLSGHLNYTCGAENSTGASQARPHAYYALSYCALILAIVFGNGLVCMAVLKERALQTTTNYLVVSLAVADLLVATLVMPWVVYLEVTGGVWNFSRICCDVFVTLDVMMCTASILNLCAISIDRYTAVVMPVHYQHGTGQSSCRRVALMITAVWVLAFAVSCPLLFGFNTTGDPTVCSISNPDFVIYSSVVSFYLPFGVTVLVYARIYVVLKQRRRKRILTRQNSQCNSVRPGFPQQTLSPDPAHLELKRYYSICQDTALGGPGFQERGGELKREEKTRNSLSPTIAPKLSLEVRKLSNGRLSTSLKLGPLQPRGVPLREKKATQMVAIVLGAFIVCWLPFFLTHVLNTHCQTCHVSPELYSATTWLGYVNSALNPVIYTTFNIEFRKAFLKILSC
# D2 ag-3 – qHTS of D3 Dopamine Receptor Agonist: D2 Dopamine Receptor B-arrestin Agonist Counterscreen; shares compounds with D2 ag-1; AID 720507, 2013; Potency, µM (doses to about 76.9 µM), without a hit: at the highest dose activation, hits mostly activators; 5.9% of 2,300 active; DiscoveRx PathHunter D2 beta-arrestin, luminescence, 90 min; response scale: percent relative to full dopamine signal; further: potency means the concentration at half of the fitted maximal effect; % of control where 0% means no effect; nearly all actives have a fitted effect of over 70% in size
# Active calls of the source: *; ? = inconclusive; · = no result given. Unless noted, the call rests on the fitted dose curve; in most records, active means well fitted activation curve with a large enough effect; inconclusive means small, poorly fitted or top-dose-only effect; inactive means flat fitted curve, though single readings scatter.
SMILES,D2 ag-1,D2 PAM-1,D2 PAM-2,D2 ag-2,D2 antagonist,D3 ag,D2 ag-3
C#CC(C)(C)NS(=O)(=O)c1cc(-c2nnc(Nc3ccc(C)cc3)c3ccccc23)ccc1C,0,3,·,·,·,·,·
CCN(CC)CCCNC(=O)CC1Sc2ccccc2NC1=O (stereo unspecified),22,-10,-5,1,17,-13%,6%
COc1ccc(CCNC(=O)CSc2cn(Cc3ccccc3)c3ccccc23)cc1OC,-1,0,-3,-5,-10,·,·
O=S(=O)(c1ccc2nc(COc3ccc(Cl)cc3Cl)[nH]c2c1)N1CCOCC1,0,1,-11,1,38*,6%,4%
C=CCn1c(SCC(=O)NCC(c2ccccc2)N(C)C)nnc1C1CCCCC1 (stereo unspecified),0,14,-11,-2,17,-10%,-2%
Cc1nc(NCCc2ccccc2)c2nnn(Cc3ccccc3Cl)c2n1,23,-16,-4,9,-3,22%,19%
CCC(C)Nc1ccc(NC(C)CC)cc1 (stereo unspecified),1,0,-2,7,-10,1%,14%
COc1ccc(NC(=O)c2ccc(CN3CCN(c4ccccc4)CC3)cc2)cc1,86*,-37,11,?,82*,18%,14µM*
Cc1sc(NC(=O)c2ccco2)c(CN2CCN(c3ccccc3)CC2)c1C,41*,-18,-31,0,17,1%,5%
C=CCNC(=O)CN1CCC(c2nc3cc(C)c(C)cc3[nH]2)CC1,0,-9,1,0,22,·,·
O=C(CN1C(=O)COc2ccc(S(=O)(=O)NC3CCCC3)cc21)Nc1ccc(Cl)cc1F,1,1,·,·,·,·,·
COc1cc([C@H]2[C@@H]3CCCC[C@]3(O)CCN2CC(=O)Nc2ccc(C)cc2C)ccc1O,29,-5,2,0,-4,8%,-3%
CCOC(=O)N1CCc2c(sc3c2c(=O)n(CCc2ccccc2)c(=O)n3Cc2ccc(C)cc2C)C1,0,-3,·,·,·,·,·
Cc1cccc(-n2c3c(cc(-c4nc(-c5ccc(Cl)cc5)cs4)c2=O)C(=O)CC(C)(C)C3)c1,0,3,·,·,·,·,·
O=C(CCN1CCN(c2ccccc2)CC1)N/N=C/c1ccc([N+](=O)[O-])o1,86*,-18,6,?,70*,0%,11µM*
S=c1[nH]nc(C2(c3ccccc3)CCCC2)o1,0,7,-8,-1,5,·,·
O=[N+]([O-])c1ccc(CN2CCN(c3ccccc3)CC2)o1,-1,-8,3,4,-16,4%,2%
C/C(=N\O)c1ccco1,-1,15,-11,-4,4,-2%,2%
O=C1c2oc3ccccc3c(=O)c2C(c2ccc(O)cc2)N1Cc1ccc2c(c1)OCO2 (stereo unspecified),0,3,·,·,·,·,·
On1c(-c2ccccc2Cl)nc2ccccc21,3,11,0,-4,8,·,·
Cc1cc(CN2CCN(CC(=O)Nc3cc(Cl)ccc3-n3cncn3)CC2)no1,41*,-22,7,2,4,-6%,0%
CCCOc1ccc(-c2nonc2NC(=O)c2ccco2)cc1OCCC,-1,-2,·,·,·,·,·
CCN(CC)CCCNC(=O)CSc1nc(C)cc(C)n1,1,-5,-2,?,-44,·,·
CCOc1ccccc1NC(=O)CCc1c(C)nc2cc(-c3ccccc3)nn2c1C,0,11,·,·,·,·,·
COc1ccccc1N1CCN(C(=O)c2ccc3c(c2)NC(=O)C(CSCc2ccccc2C)N3)CC1 (stereo unspecified),0,13,·,·,4,·,·
SMILES,D2 ag-1,D2 PAM-1,D2 PAM-2,D2 ag-2,D2 antagonist,D3 ag,D2 ag-3
CCCCN(C)CCNC(=O)c1ccc2c(c1)NC(=O)C(N1CCCCC1)S2 (stereo unspecified),50*,-21,-42,-1,73*,?,15%
O=C(NCCN1CCN(c2ccccc2)CC1)C1CCCN(S(=O)(=O)c2cnc[nH]2)C1 (stereo unspecified),74*,-25,74*,?,76*,?,?
O=S(=O)(c1ccc(OCC(O)CN2CCN(c3ccccc3O)CC2)cc1)N1CCOCC1 (stereo unspecified),71*,-24,1,?,69*,?,28µM*
CCCCC(=O)Nc1ccc2oc(-c3ccncc3)nc2c1,·,·,-8,-2,·,·,·
O=C(c1ccccc1)[C@@H]1[C@@H](C(=O)c2ccc(F)cc2)[C@@]2(C(=O)Nc3ccccc32)[C@H]2c3ccccc3C=CN12,57*,-20,1,-4,-5,-4%,0%
O=c1[nH]c(CN(CCc2ccccc2)S(=O)(=O)c2ccc(Cl)cc2)nc2ccccc12,25,-9,-12,-1,-2,-10%,7%
COc1ccc([C@H]2CC(=O)C=C(c3ccc(OC)cc3OC)C2)cc1,1,0,5,-1,4,-7%,-1%
CCOC(=O)C(C(=O)OCC)C(Nc1cccc(Br)c1)c1ccccc1 (stereo unspecified),2,1,-19,-3,3,·,·
O=C(COC(=O)CSc1ccc(F)cc1)NNC(=O)c1ccc([N+](=O)[O-])cc1,0,-1,-8,-2,-3,·,·
OCC(O)CN1CCN(c2ccccc2)CC1 (stereo unspecified),82*,-22,-16,14,59*,-5%,17%
COc1ccc(Oc2ncc(CN3CCN(c4ccccc4)CC3)s2)cc1,72*,-27,27,42*,76*,?,5.6µM*
C=CCn1c(SC(C)C(=O)c2c(N)n(C)c(=O)n(C)c2=O)nnc1-c1ccoc1C (stereo unspecified),32*,-8,6,5,-7,-27%,5%
COc1ccc(NC(=O)CN2CCN(c3ccccc3)CC2)cc1,54*,-23,-8,-1,50*,9%,14%
COc1ccc(N2c3ccccc3CN(Cc3ccccc3)[C@@H](C)[C@H]2Cc2cccnc2)cc1,·,·,-2,-9,·,·,·
COc1ccc(OC)c(S(=O)(=O)NCc2cn3ccsc3n2)c1,26,-9,-8,-4,-2,-5%,2%
